Test results from the supplement of paper PMC10849652.
Targets with a hit are over-represented here; the source holds about 7,900 in all. About 0.6% of all pairs of compound and target were hits. A number with no mark means an inactive call.

What was measured:
Experiment in all cases: log2 fold change, soluble protein after heating vs DMSO (PISA); higher = thermal stabilisation; K562 cells, 10 uM, 30 min; active = over 0.2 and 3.5 SD of the protein, either way, in both replicates (recomputed)
[1] = compound: CS(=O)(=O)c1ccc(-c2cnc(N)c(C(=O)Nc3ccccc3)n2)cc1
Outline: (§1)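 For each measurement, 10 μM compound was applied for 30 min to K562 cells at 2×10^6 cells/mL. Aliquots were heated for 3 min across 48°C-58°C, pooled, and extracted in PBS with 0.5% NP-40 at 4°C; the supernatant after 21,000xg for 90 min was soluble protein. This was quantified by TMTpro 16plex LC-MS/MS with channel sums equalised, and thermal stability was reported relative to control samples from duplicates, on a log2 fold-change scale.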

crizotinib = compound: C[C@@H](Oc1cc(-c2cnn(C3CCNCC3)c2)cnc1N)c1c(Cl)ccc(F)c1Cl [crizotinib]
Outline: as §1

[2] = compound: C[C@@H]1COCCN1C2=NC(=NC(=C2)C3(CC3)S(=O)(=O)C)C4=C5C=CNC5=CC=C4
Outline: as §1

[3] = compound: C[C@H](C1=CC=C(C=C1)C(=O)NC2=C3C=CNC3=NC=C2)N
Outline: as §1

duvelisib = compound: C[C@H](Nc1ncnc2nc[nH]c12)c1cc2cccc(Cl)c2c(=O)n1-c1ccccc1 [duvelisib]
Outline: as §1

gandotinib = compound: Cc1cc(Nc2cc(CN3CCOCC3)c3nc(C)c(Cc4ccc(Cl)cc4F)n3n2)n[nH]1 [gandotinib]
Outline: as §1

tozasertib = compound: Cc1cc(Nc2cc(N3CCN(C)CC3)nc(Sc3ccc(NC(=O)C4CC4)cc3)n2)n[nH]1 [tozasertib]
Outline: as §1

[4] = compound: Cc1cc(SCc2sc(-c3ccc(C(F)(F)F)cc3)nc2C)ccc1OCC(=O)O
Outline: as §1

doramapimod = compound: Cc1ccc(-n2nc(C(C)(C)C)cc2NC(=O)Nc2ccc(OCCN3CCOCC3)c3ccccc23)cc1 [doramapimod]
Outline: as §1

ispinesib = compound: Cc1ccc(C(=O)N(CCCN)[C@@H](c2nc3cc(Cl)ccc3c(=O)n2Cc2ccccc2)C(C)C)cc1 [ispinesib]
Outline: as §1

bafetinib = compound: Cc1ccc(NC(=O)c2ccc(CN3CC[C@H](N(C)C)C3)c(C(F)(F)F)c2)cc1Nc1nccc(-c2cncnc2)n1 [bafetinib]
Outline: as §1

[5] = compound: Cc1cccc(CC(=O)N2CCc3c2ccc(-c2cn(C)c4ncnc(N)c24)c3F)n1
Outline: as §1

nilotinib = compound: Cc1cn(-c2cc(NC(=O)c3ccc(C)c(Nc4nccc(-c5cccnc5)n4)c3)cc(C(F)(F)F)c2)cn1 [nilotinib]
Outline: as §1

[6] = compound: Cc1nc(Nc2n[nH]c3c2CN(C(=O)N[C@H](CN(C)C)c2ccccc2)C3(C)C)c2sccc2n1
Outline: as §1

dasatinib = compound: Cc1nc(Nc2ncc(C(=O)Nc3c(C)cccc3Cl)s2)cc(N2CCN(CCO)CC2)n1 [dasatinib]
Outline: as §1

[7] = compound: Cc1ncc(-c2ccnc(Nc3ccc(S(C)(=O)=O)cc3)n2)n1C(C)C
Outline: as §1

[8] = compound: Cn1cc(-c2ccc3c(c2)CCN3C(=O)Cc2cccc(C(F)(F)F)c2)c2c(N)ncnc21
Outline: as §1

[9] = compound: Cn1cc(-c2ccc3nnc(C(F)(F)c4ccc5ncccc5c4)n3n2)cn1
Outline: as §1

tipifarnib = compound: Cn1cncc1[C@@](N)(c1ccc(Cl)cc1)c1ccc2c(c1)c(-c1cccc(Cl)c1)cc(=O)n2C [tipifarnib]
Outline: as §1

mubritinib = compound: FC(F)(F)c1ccc(/C=C/c2nc(COc3ccc(CCCCn4ccnn4)cc3)co2)cc1 [mubritinib]
Outline: as §1

UniProt Q9UBV8, sequence (Q9UBV8 whole entry, looked up): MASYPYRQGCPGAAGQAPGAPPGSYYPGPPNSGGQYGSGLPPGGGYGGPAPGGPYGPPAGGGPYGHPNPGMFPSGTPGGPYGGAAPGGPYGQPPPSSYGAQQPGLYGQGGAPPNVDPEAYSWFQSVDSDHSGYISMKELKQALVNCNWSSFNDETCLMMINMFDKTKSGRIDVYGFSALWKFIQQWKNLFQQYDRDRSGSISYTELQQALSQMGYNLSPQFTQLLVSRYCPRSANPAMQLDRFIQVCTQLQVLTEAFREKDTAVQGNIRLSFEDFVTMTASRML
UniProt Q9NP80, sequence (Q9NP80 whole entry, looked up): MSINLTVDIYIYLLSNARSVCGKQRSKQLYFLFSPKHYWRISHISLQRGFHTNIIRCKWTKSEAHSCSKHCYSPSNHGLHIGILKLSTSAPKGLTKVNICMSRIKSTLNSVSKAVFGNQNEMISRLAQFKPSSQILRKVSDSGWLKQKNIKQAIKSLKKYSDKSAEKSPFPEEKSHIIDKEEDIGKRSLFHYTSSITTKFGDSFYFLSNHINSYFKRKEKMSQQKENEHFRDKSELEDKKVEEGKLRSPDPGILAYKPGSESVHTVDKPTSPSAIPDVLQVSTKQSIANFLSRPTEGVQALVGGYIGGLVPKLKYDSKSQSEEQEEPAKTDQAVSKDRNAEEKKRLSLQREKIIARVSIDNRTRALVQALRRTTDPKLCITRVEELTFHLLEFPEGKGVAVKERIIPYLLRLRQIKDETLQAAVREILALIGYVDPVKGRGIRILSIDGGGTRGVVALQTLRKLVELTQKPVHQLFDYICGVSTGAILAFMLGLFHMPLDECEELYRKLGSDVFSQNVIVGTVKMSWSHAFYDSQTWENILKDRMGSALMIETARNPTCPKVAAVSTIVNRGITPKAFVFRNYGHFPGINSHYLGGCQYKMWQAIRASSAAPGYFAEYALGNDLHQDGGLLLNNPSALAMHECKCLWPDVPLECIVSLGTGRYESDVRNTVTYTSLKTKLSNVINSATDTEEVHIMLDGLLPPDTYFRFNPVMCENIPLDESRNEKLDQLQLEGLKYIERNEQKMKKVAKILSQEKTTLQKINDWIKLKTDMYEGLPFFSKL
UniProt Q9UMR5, sequence (Q9UMR5 whole entry, looked up): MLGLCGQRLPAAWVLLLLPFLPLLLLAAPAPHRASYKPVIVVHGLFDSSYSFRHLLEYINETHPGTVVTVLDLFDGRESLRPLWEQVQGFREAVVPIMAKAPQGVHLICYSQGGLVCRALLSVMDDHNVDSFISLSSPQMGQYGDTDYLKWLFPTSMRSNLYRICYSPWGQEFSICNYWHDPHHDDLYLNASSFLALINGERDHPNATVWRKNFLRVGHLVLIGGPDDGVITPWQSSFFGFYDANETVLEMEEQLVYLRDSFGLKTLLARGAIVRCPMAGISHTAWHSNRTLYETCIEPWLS
UniProt O43164, sequence (O43164 whole entry, looked up): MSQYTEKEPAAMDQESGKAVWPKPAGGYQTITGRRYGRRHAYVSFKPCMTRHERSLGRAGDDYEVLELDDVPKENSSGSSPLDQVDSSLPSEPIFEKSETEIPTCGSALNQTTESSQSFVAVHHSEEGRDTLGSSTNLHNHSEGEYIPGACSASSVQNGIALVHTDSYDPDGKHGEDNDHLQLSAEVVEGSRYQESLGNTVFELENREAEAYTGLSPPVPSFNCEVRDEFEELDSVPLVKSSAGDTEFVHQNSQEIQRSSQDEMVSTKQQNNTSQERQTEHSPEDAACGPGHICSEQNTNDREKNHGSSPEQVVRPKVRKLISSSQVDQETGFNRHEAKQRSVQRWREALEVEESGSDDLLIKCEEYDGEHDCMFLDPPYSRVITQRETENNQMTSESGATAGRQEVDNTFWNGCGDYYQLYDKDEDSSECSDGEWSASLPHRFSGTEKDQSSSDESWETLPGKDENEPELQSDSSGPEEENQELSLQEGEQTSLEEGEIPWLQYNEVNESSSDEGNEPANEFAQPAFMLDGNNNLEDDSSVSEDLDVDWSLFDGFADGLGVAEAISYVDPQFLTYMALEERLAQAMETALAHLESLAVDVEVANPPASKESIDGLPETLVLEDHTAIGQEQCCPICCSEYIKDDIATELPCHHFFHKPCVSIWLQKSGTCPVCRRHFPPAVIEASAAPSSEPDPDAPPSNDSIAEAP
UniProt Q13362, sequence (Q13362 whole entry, looked up): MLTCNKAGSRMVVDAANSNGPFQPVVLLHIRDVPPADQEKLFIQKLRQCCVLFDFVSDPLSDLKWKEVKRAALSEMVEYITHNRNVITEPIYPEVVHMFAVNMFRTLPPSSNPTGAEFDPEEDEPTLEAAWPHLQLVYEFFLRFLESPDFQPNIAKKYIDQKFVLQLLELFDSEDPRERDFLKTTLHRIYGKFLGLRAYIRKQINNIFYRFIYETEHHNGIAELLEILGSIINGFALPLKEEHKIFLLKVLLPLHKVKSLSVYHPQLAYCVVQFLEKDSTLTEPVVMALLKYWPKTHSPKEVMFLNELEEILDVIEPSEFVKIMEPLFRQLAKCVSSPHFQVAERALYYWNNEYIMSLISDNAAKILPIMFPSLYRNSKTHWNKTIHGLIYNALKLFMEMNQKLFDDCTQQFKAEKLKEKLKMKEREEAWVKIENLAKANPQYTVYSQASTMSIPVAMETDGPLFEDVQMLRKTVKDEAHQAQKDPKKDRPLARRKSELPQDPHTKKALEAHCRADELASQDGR
UniProt Q96HA1, sequence (Q96HA1 whole entry, looked up): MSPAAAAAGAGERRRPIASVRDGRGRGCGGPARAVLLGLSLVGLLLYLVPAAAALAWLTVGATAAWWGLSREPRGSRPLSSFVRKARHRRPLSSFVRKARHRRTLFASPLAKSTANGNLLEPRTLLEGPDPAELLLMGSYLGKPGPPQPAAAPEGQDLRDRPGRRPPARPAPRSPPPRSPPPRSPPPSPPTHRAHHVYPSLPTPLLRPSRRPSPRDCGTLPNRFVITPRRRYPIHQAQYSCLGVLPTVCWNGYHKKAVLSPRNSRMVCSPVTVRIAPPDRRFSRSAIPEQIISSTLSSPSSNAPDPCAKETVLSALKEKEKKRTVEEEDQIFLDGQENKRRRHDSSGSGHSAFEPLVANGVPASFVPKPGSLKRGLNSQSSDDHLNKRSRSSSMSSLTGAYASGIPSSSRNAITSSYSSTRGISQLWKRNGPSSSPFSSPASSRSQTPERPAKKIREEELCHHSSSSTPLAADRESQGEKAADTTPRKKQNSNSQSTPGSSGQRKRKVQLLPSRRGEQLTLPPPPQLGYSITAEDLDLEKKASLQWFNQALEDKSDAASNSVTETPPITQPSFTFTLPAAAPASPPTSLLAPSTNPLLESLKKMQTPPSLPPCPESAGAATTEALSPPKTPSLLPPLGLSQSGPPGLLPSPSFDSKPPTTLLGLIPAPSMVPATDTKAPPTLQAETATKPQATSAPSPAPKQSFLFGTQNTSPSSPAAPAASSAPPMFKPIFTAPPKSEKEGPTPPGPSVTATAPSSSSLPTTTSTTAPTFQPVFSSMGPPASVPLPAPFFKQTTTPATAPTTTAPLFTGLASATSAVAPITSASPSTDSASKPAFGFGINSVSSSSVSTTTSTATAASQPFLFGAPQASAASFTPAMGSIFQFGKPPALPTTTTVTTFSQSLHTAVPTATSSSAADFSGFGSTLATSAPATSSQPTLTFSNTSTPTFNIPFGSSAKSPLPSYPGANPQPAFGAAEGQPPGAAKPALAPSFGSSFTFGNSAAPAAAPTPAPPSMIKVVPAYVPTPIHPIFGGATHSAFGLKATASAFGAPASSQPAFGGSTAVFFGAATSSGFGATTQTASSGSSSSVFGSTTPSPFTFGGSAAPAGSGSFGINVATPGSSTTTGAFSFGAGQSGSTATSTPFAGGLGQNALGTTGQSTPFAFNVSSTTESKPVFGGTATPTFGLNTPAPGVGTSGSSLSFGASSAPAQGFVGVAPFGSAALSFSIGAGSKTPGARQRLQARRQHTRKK
UniProt P17980, sequence (P17980 whole entry, looked up): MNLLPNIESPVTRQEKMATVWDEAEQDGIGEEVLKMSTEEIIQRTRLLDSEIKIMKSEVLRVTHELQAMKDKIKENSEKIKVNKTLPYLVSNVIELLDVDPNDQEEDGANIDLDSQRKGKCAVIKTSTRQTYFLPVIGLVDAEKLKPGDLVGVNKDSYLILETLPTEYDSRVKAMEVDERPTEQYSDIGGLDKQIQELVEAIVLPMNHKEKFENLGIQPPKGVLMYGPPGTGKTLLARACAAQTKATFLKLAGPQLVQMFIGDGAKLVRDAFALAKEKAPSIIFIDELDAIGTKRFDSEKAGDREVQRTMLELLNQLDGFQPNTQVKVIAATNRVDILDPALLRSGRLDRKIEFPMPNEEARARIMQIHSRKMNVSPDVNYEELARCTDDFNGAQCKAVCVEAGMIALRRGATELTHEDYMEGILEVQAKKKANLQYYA
UniProt P05423, sequence (P05423 whole entry, looked up): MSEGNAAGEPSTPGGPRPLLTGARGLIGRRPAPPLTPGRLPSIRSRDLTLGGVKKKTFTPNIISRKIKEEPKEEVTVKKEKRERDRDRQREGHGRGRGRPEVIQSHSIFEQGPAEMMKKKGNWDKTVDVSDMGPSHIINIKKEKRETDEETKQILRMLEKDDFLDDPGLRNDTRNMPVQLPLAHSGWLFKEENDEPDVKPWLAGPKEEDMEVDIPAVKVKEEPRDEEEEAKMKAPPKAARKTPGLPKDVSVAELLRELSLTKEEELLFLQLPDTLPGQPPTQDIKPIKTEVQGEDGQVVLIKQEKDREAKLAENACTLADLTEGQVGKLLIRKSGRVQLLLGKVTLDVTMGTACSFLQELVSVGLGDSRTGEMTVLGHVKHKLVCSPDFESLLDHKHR
UniProt P25788, sequence (P25788 whole entry, looked up): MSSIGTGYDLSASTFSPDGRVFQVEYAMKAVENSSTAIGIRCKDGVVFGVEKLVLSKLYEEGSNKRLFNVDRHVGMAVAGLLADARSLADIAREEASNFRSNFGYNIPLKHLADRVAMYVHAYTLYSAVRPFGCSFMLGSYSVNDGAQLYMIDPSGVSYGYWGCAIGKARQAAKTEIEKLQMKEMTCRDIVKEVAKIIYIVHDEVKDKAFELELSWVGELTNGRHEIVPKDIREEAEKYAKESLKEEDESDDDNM

Target	log2 fold change [1]	log2 fold change (crizotinib)	log2 fold change [2]	log2 fold change [3]	log2 fold change (duvelisib)	log2 fold change (gandotinib)	log2 fold change (tozasertib)	log2 fold change [4]	log2 fold change (doramapimod)	log2 fold change (ispinesib)	log2 fold change (bafetinib)	log2 fold change [5]	log2 fold change (nilotinib)	log2 fold change [6]	log2 fold change (dasatinib)	log2 fold change [7]	log2 fold change [8]	log2 fold change [9]	log2 fold change (tipifarnib)	log2 fold change (mubritinib)
POLR3D (UniProt P05423)	0.088	-0.035	-0.064	0.112	0.011	-0.056	-0.063	-0.085	0.022	-0.05	-0.052	0.044	0.023	-0.125	1.17	0.057	-0.082	0.046	0.018	-0.072
PXK (UniProt Q7Z7A4)	-0.06	-0.139	0.032	-0.026	-0.023	-0.042	-0.024	0.011	-0.025	-0.203	-0.01	0.086	-0.026	0.025	0.226	0.012	0.029	-0.106	-0.001	0.098
PDCD6IP (UniProt Q8WUM4)	0.078	-0.177	0.067	0.077	0.026	-0.117	0.085	0.17	-0.042	-0.14	0.042	0.157	-0.116	-0.205	-0.283	0.069	0.016	0.068	-0.221	0.105
PPP2R5C isoform 4 (UniProt Q13362)	0.031	-0.021	-0.177	0.029	0.066	-0.011	-0.055	-0.01	-0.06	-0.036	-0.032	-0.019	-0.05	-0.025	-0.058	-0.008	0.037	0.052	-0.093	0.095
PNPLA8 (UniProt Q9NP80)	-0.009	-0.12	0.002	-0.034	-0.003	0.031	-0.011	-0.002	0.023	-0.051	-0.04	-0.13	0.036	-0.026	-0.055	0.038	0.036	-0.063	0.053	0.095
PJA2 (UniProt O43164)	0.032	-0.042	-0.126	0.091	-0.021	0.097	-0.018	-0.118	0.033	-0.098	-0.121	-0.072	0.023	-0.021	0.036	-0.04	-0.06	0.008	0.071	0.018
PSMC3 (UniProt P17980)	0.002	0.012	-0.098	0.067	-0.048	0.027	0.024	0.011	0.017	-0.024	0.072	-0.033	-0.004	0.059	0.016	-0.017	-0.1	-0.005	0.124	-0.016
PLCG1 isoform 2 (UniProt P19174)	0.016	-0.412 (active)	-0.09	0.16	-0.037	0.107	0.016	0.161	0.001	-0.178	-0.054	-0.08	-0.072	0.079	-0.257	0.024	0.031	0.005	-0.144	0.11
PHKG2 (UniProt P15735)	0.015	0	-0.097	0.053	-0.077	-0.017	-0.134	-0.006	0.044	0.018	-0.047	0.044	-0.177	0.321 (active)	-0.306	0.011	-0.024	-0.017	-0.046	-0.127
PEF1 (UniProt Q9UBV8)	0.119	0.094	0.059	-0.102	0.103	-0.019	0.06	0.019	-0.091	0.208	-0.106	0.089	-0.005	0.012	-0.047	-0.013	0.132	0.113	-0.126	0.099
PSMD5 (UniProt Q16401)	0.008	0.006	0.046	-0.064	-0.023	-0.051	0.043	-0.013	-0.03	0.03	-0.09	0.006	-0.015	-0.026	-0.026	0.006	0.018	0.002	-0.05	0.023
PSMA3 (UniProt P25788)	0.011	0.052	-0.012	-0.117	-0.074	0.054	0.046	0.007	0.018	-0.002	0.06	0.003	0.041	0.041	0.029	0.008	-0.003	-0.005	0.006	-0.016
POLR2M (UniProt P0CAP2)	0.028	0.074	0.097	0.044	0.164	0.141	-0.052	0.012	0.013	-0.055	-0.029	-0.015	-0.011	0.034	0.055	0.138	-0.051	-0.024	0.035	-0.037
POM121 (UniProt Q96HA1)	0.024	-0.139	-0.016	0.084	-0.022	-0.043	0.014	0.008	0.134	-0.307 (active)	-0.114	0.012	0.135	0	-0.051	-0.177	-0.081	-0.063	0.021	
PPT2 isoform 3 (UniProt Q9UMR5)	0.074	-0.182	-0.021	-0.148	0.057	0.001	-0.04	-0.069	0.006	-0.041	-0.301 (active)	-0.013	0.031	0.013	0.055	-0.045	0.07	0.037	0.013	0.034
PURA (UniProt Q00577)	-0.064	0.03	-0.44	0.287	-0.165	0.334	0.069	-0.012	0.063	-0.143	0.108	-0.089	0.06	0.105	0.335	0.017	-0.382	-0.12	0.207	-0.06
